Bioassay records: PubChem BioAssay, several laboratories
In the library only some 3.8% were active in any assay of this set; here they are far more common.
Mtb FBA inh – Mtb fructose-bisphosphate aldolase inhibition; purified M. tuberculosis FBA, fluorescence read-out; inhibition, % at 1 µM; hit rate 2.3% among 360,000; in the data active = inhibition above about 27%
Target sequence (P9WQA3 whole entry, looked up): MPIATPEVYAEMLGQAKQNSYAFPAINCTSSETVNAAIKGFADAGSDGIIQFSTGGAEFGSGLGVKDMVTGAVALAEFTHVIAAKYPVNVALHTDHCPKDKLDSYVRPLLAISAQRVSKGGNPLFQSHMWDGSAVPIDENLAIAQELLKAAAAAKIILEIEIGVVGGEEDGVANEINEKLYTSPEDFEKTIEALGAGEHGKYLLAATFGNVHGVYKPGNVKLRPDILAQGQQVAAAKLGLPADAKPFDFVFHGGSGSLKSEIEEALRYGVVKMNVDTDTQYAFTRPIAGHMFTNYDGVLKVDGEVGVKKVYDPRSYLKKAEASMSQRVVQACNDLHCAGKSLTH
GDH-TPI inh – counter-screen for M. tuberculosis FBA inhibitors: GDH-TPI coupled enzymes; GDH-TPI coupled enzyme counterscreen, NADH absorbance; inhibition, % at 4.8 µM; hit rate 1.2% among 360,000; AID 588335; in the data active = inhibition above about 30%
Y pestis TopoI – blocks Yersinia pestis topoisomerase I activity; Y. pestis Topo-I cleavage product accumulation, plate reader; activity, % at 10 µM; hit rate 0.064% among 360,000; in the data active = activity above about 50%, passing the limit was not always enough
Mtb hypoxia rep – inhibitors of hypoxia-regulated fluorescent reporter in Mycobacterium tuberculosis | M. tuberculosis hypoxia-regulated fluorescent reporter, fluorescence | hit rate 0.1% among 300,000 | AID 1159583 | fluorescence inhibition, % (no concentration beside the values); in the data active = fluorescence inhibition mostly above about 23%, no sharp cut-off; inactive = mostly below about 17%
PrPC TRFRET – inhibitors of human cell surface prion protein PrPC. TR-FRET read-out. inhibition, % at 13.8 µM. hit rate 0.43% among 370,000. AID 720596; in the data active = inhibition above about 24%
PrP 5UTR inh – suppresses PrP 5' UTR mRNA reporter expression; cell-based PrP 5' UTR mRNA reporter, plate reader; inhibition, % (test concentration not listed); hit rate 0.35% among 340,000; AID 488862; in the data active = inhibition above about 52%
Numbers stand for hits; 0 = inactive; - = no result shown; + = active, no number.

SMILES | Mtb FBA inh | GDH-TPI inh | Y pestis TopoI | Mtb hypoxia rep | PrPC TRFRET | PrP 5UTR inh
COc1ccc(-c2cn3cccnc3n2)cc1F | + | 0 | 0 | 0 | 0 | 0
COc1ccc(Nc2cc3n(c(=O)n2)CCc2cc(OC)c(OC)cc2-3)c(C)c1 | 0 | 32.8 | 0 | 0 | 0 | 0
Cc1c(C(=O)c2cccc3ccccc23)c2cccc3c2n1C(CN1CCOCC1)CO3 (stereo unspecified) | - | - | - | 0 | - | -
Cc1ccc(-c2nc(=S)c3c(n2Cc2cccnc2)CC(C)(C)OC3)cc1 | 0 | 0 | 0 | 0 | 0 | 0
COC(=O)N/N=C/c1ccc(-c2ccc(Cl)cc2Cl)o1 | 0 | 33.7 | 0 | - | 0 | 0
CC(=CCCC(C)(O)C1CC[C@@]2(C)C3CC=C4C(CCC(OC5OC(CO)C(O)C(O)C5O)C4(C)C)[C@]3(C)C(=O)C[C@]12C)COC1OC(CO)C(O)C(O)C1O (stereo partly specified) | - | - | - | 0 | - | -
CC(=O)Nc1ccc(C(C)=NNC(=O)c2ccccc2Cl)cc1 | - | - | - | 0 | - | -
COc1ccc(/C=C(/C#N)C(=O)Nc2cccc(C)c2C)cc1C(=O)O | 0 | 37 | 0 | - | 0 | 0
O=C(O)c1ccc(COc2ccccc2Cl)cc1 | 0 | 0 | 0 | 0 | 0 | 0
C=CCN1N=C(/C=C/c2ccc(OC)cc2)CCC1=O | 0 | 34 | 0 | 0 | 0 | -
CCOc1cc(C2NN=C(c3ccc(C)cc3)S2)ccc1O (stereo unspecified) | 0 | 34 | 0 | 0 | 0 | 0
CC1(C)Cc2ccccc2-c2nc(NCCCO)n(-c3ccccc3)c(=O)c21 | 198.2 | 0 | 0 | 0 | 0 | 0
COc1cc(OC)cc(C(=O)Nc2ccc(N(C)C)c3ccccc23)c1 | 0 | 0 | 0 | 0 | 0 | 0
COc1ccc2cc3cc(C(=O)NC(C)C)oc3nc2c1 | + | 31 | 0 | 0 | 0 | 0
CN1C(=O)C2C(C3CC3)N3C(=O)CN(Cc4ccccn4)C(=O)[C@@]3(Cc3ccccc3)C2C1=O (stereo partly specified) | - | - | - | 0 | - | -
COC(=O)Cn1cc(C=NNC(=O)COc2cccc3cccnc23)c2ccccc21 | - | - | - | 0 | - | -
CC(C)NC(=O)N(C)C[C@H]1Oc2ccc(NC(=O)CCC(F)(F)F)cc2C(=O)N([C@H](C)CO)C[C@@H]1C | 0 | 0 | 0 | 0 | 0 | 0
N#Cc1cc2ccncc2c2ccccc12 | 0 | 0 | 0 | - | 0 | -
CC(/C=C/c1ccc2c(c1)OCO2)=N/NC(=O)c1cccnc1 | 0 | 42 | 0 | - | 0 | 0
Cc1c(OCC(=O)OC(C)C)ccc2c3c(c(=O)oc12)CCC3 | 0 | 0 | 0 | - | 0 | 0
COC(=O)c1cc2c(ccc3ccccc32)oc1=O | + | 0 | 0 | 0 | 0 | 0
COc1ccc(OCCn2cc(C=NNC(=O)c3ccncc3)c3ccccc32)cc1 | - | - | - | 0 | - | -
COc1ccc(/C=C(\C#N)C(=O)N2CCOCC2)cc1Br | 0 | 37.1 | 0 | 0 | 0 | 0
Cc1ccc2c(c1)c1c3n2CCN(C=O)C3CCC1 (stereo unspecified) | 0 | 0 | 0 | 0 | 0 | 0
COc1cccc(/C=N/Nc2nn3cnnc3c3ccccc23)c1O | 0 | 32.5 | 0 | - | 0 | 0
SMILES | Mtb FBA inh | GDH-TPI inh | Y pestis TopoI | Mtb hypoxia rep | PrPC TRFRET | PrP 5UTR inh
CCOc1cc(C=NNC(=O)c2ccc(NC(=O)C(C)(C)C)cc2)ccc1OC(=O)c1ccc(C)cc1 | - | - | - | 0 | - | -
COc1ccc2[nH]c(=O)c(CN(Cc3ccco3)Cc3nnnn3Cc3ccccc3)cc2c1 | 0 | 0 | 0 | 0 | 0 | 0
O=C(CNC(=O)c1ccco1)NN=Cc1c[nH]c2ccccc12 | - | - | - | 0 | - | -
CCc1cc(=O)oc2c3c(cc(OCC(=O)NCc4ccccn4)c12)OC(C)(C)CC3 | 189 | 0 | 0 | - | 0 | 0
COc1ccc2nc(N)sc2c1 | 0 | 0 | 0 | 0 | 0 | 0
COc1ccc2cc3cc(C(=O)Nc4ccc5c(c4)OCCO5)oc3nc2c1 | 0 | 43 | 0 | - | 0 | 0
O=C(Nc1ccc2nc(-c3ccccc3)oc2c1)c1ccco1 | 0 | 54 | 0 | - | 0 | 0
CSc1nsc(SCC(=O)N2CCN(c3ccccc3)CC2)n1 | 135 | 0 | 0 | - | 0 | 0
CC1CN(S(=O)(=O)c2ccc3c(c2)OCCO3)CCN1S(=O)(=O)c1c(F)cccc1F (stereo unspecified) | - | - | - | 0 | - | -
COc1ccc(/C=C/C(=O)N/C(=C\c2ccco2)C(=O)NCCc2nc3ccccc3[nH]2)cc1 | 0 | 34 | 0 | 0 | 0 | 0
O=C1OC(Cc2ccccn2)C(=O)C1=C1SCCS1 (stereo unspecified) | 0 | 41.5 | 0 | 0 | 0 | 0
Cc1ccc(C2=NOC3(CC(=O)N(c4ccccc4)C3=O)C2)cc1 (stereo unspecified) | 0 | 0 | 0 | 0 | 0 | 0
NC(N)=NCCC[C@H](NC(=O)OCc1ccccc1)C(=O)O | 0 | 0 | 0 | - | 0 | 0
COc1ccc(C=NNC(=O)c2cccc(C(=O)NN=Cc3ccc(OC)c(OC)c3)n2)cc1OC | - | - | - | 0 | - | -
Cc1cccc(C)c1NC(=O)COC(=O)COc1ccc2c(C)cc(=O)oc2c1 | 0 | 0 | 0 | 0 | 0 | 0
CN(C)CCOc1ccc(-c2c(-c3ccccc3)sc3ccccc23)cc1 | 0 | 0 | 0 | 51 | 0 | 0
O=C1N=C(N2CCc3ccccc3C2)S/C1=C\c1cccc(O)c1 | 0 | 32 | 0 | 0 | 0 | 0
COc1ccc(CNC(=O)c2cnc3cc(C)ccn3c2=O)cc1 | 0 | 0 | 0 | 0 | 0 | 0
CC(=O)OCC1OC(Oc2cc(O)cc3oc(-c4ccc(O)cc4)cc(=O)c23)C(OC2OC(C)C(O)C(O)C2O)C(O)C1O (stereo unspecified) | - | - | - | 0 | - | -
Oc1ccc(-c2cnc(-c3ccc(O)cc3)nc2)cc1 | 0 | 0 | 0 | - | 0 | 0
COc1ccc2cc3cc(C(=O)N4CCN(c5ccccn5)CC4)oc3nc2c1 | 0 | 42 | 0 | 0 | 0 | 0
COc1ccccc1N1CCN(C(=O)/C=C/c2ccc3c(c2)OCO3)CC1 | 0 | 43.3 | 0 | 0 | 0 | 0
CC(C)n1cc(-c2ccc(Cl)cc2)cc(C#N)c1=O | 0 | 0 | 0 | 0 | 0 | 0
Cc1ccc2ncc(NC(=O)c3ccc(F)cc3)c(=O)n2c1 | 0 | 33.0 | 0 | 0 | 0 | 0
COc1ccc(-c2sc3ccc(N4CCOCC4)cc3c2C#CC(C)(C)O)cc1 | 0 | 0 | 0 | - | 0 | 0
SMILES | Mtb FBA inh | GDH-TPI inh | Y pestis TopoI | Mtb hypoxia rep | PrPC TRFRET | PrP 5UTR inh
CC(C)N1CCc2c(sc(N)c2C#N)C1 | 0 | 32 | 0 | 0 | 0 | 0
C=CCNC(=S)Nc1sc2c(c1C(=O)OCC)CC(C(C)C)OC2 (stereo unspecified) | 0 | 32.0 | 0 | 0 | 0 | 0
Cc1ccc2cc3cc(C(=O)NC4CC4)oc3nc2c1 | 0 | 49 | 0 | 0 | 0 | 0
COCc1c(C(=O)NN=C(C)c2ccc(OCc3ccccc3)cc2)nnn1-c1nonc1N | - | - | - | 0 | - | -
COc1cccc(C=NNC(=O)CCCC(=O)Nc2ccc(Br)cc2)c1 | - | - | - | 0 | - | -
COc1cccc(-n2c(C)cc(/C=C3\C(=N)N4N=C(CC(=O)N5CCOCC5)SC4=NC3=O)c2C)c1 | 0 | 31 | 0 | 0 | 0 | 0
O=C(O)CCCC=CCC1C(O)CC(O)C1C=CC(O)COc1cccc(Cl)c1 (stereo unspecified) | - | - | - | 0 | - | -
Cc1c(C(=O)NN=Cc2ccc(O)c(Br)c2)sc(N)c1C#N | - | - | - | 0 | - | -
CCOc1cc(C=NNC(N)=S)cc(Br)c1OCc1ccccc1C | - | - | - | 0 | - | -
CCN(CC(=O)Nc1ccc(NC(C)=O)cc1)C(=O)/C=C/c1ccccc1 | 0 | 0 | 0 | 0 | 0 | 0
